The panel holds about 79,000 compounds, 15% with a hit somewhere; the sample as a whole holds those more often. Calls of active or inactive are those of the source. No stated cut-off is given here; in the data, active means growth inhibition above about 70%; inactive means the rest.
Legend:
[1] = NCI Yeast Anticancer Drug Screen. Data for the rad50 strain (AID 155);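 further: 0% = growth of vehicle-only cultures of the same strain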; conditions: S. cerevisiae rad50 strain growth inhibition, active compounds read high
Procedure, shortened: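 Cells are treated with compound, grown, and their growth is then scored against vehicle-only cultures of the same repair-deficient yeast strain.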

[2] = NCI Yeast Anticancer Drug Screen. Data for the mec2-1 strain (AID 157); conditions: S. cerevisiae mec2-1 strain, active compounds read high
Procedure, shortened: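 Vehicle-treated cultures served as reference for growth inhibition of compound-exposed mec2-1 yeast.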

[3] = NCI Yeast Anticancer Drug Screen. Data for the sgs1 mgt1 strain (AID 161);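 further: 0% = growth of cultures given vehicle only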; conditions: S. cerevisiae sgs1 mgt1 strain, active compounds read high
Procedure, shortened: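 Test agents were incubated with a DNA-repair-mutant yeast strain. Growth was then read and compared against vehicle-treated controls.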

[4] = NCI Yeast Anticancer Drug Screen. Data for the cln2 rad14 strain (AID 165);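 further: 0% = growth equal to vehicle treated cultures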; conditions: S. cerevisiae cln2 rad14 strain, active compounds read high
Procedure, shortened: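 Each compound was tested on cln2 rad14 yeast. Inhibition of growth was calculated against vehicle-exposed controls.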

[5] = NCI Yeast Anticancer Drug Screen. Data for the bub3 strain (AID 167); conditions: S. cerevisiae bub3 mutant strain, active compounds read high
Procedure, shortened: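 Part of a panel of yeast mutants defective in DNA damage repair or cell cycle regulation. Each strain is grown with compound, and inhibition is calculated relative to solvent-treated cultures.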

[6] = NCI Yeast Anticancer Drug Screen. Data for the mlh1 rad18 strain (AID 175); conditions: S. cerevisiae mlh1 rad18 strain growth inhibition, active compounds read high
Procedure, shortened: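 Vehicle-treated cultures served as the reference for growth inhibition in a yeast strain carrying DNA damage repair alterations exposed to each compound.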

[7] = at 5.0 µM (retest, dose inferred, filed as 0.5)
[8] = at 50.0 µM (retest, dose inferred, filed as 5.0)

Measured: growth inhibition

CN(C)C1=NC2=S(SC(Nc3ccccc3)=N2)S1 (stereo unspecified)
inactive: [1]; [7] -4% | [1]; [8] 15% | [1]; at 50.0 µM 10.8% | [2]; [7] -7% | [2]; [8] 33% | [2]; at 50.0 µM -1% | [3]; [7] 10% | [3]; [8] 28% | [3]; at 50.0 µM -19.1% | [4]; [7] 10% | [4]; [8] 24% | [4]; at 50.0 µM -0.75% | [5]; [7] 3% | [5]; [8] 20% | [5]; at 50.0 µM 44% | [6]; [7] 24% | [6]; [8] 43% | [6]; at 50.0 µM -7.4%

Cc1nn(C(=O)c2ccccc2O)c2c1C(c1ccco1)SC(N)=N2 (stereo unspecified)
inactive: [1]; [7] -6% | [1]; [8] 65% | [1]; at 50.0 µM 67.5% | [2]; [7] 11% | [2]; [8] 59% | [2]; at 50.0 µM 38.8% | [3]; [7] 8% | [3]; [8] 64% | [3]; at 50.0 µM 57% | [4]; [7] 10% | [4]; [8] 52% | [4]; at 50.0 µM 43.6% | [5]; [7] 7% | [5]; at 50.0 µM 69% | [6]; [7] 11% | [6]; at 50.0 µM 59.3%
active: [5]; [8] 86% | [6]; [8] 86%

Cc1ccc2c(c1)SSc1ccc(C)cc1SS2
active: [1]; [7] 78% | [1]; [8] 92% | [1]; at 50.0 µM 81% | [2]; [8] 94% | [3]; [8] 94% | [3]; at 50.0 µM 75.7% | [4]; [7] 84% | [4]; [8] 91% | [5]; [7] 79% | [5]; [8] 93% | [5]; at 50.0 µM 73.2% | [6]; [8] 93%
inactive: [2]; [7] 42% | [2]; at 50.0 µM 27.9% | [3]; [7] 35% | [4]; at 50.0 µM 55.5% | [6]; [7] 66% | [6]; at 50.0 µM 64.8%

O=[N+]([O-])c1ccc(O)c(/C=N\NC(=S)Nc2ccc3cn[nH]c3c2)c1
active: [1]; at 50.0 µM 74.3%
inactive: [1]; [7] -2% | [1]; [8] 33% | [2]; [7] 1% | [2]; [8] 20% | [2]; at 50.0 µM 47.2% | [3]; [7] 11% | [3]; [8] 37% | [3]; at 50.0 µM 41.2% | [4]; [7] -17% | [4]; [8] 37% | [4]; at 50.0 µM 32.6% | [5]; [7] -2% | [5]; [8] 52% | [5]; at 50.0 µM 49.1% | [6]; [7] 12% | [6]; [8] 41% | [6]; at 50.0 µM 30.8%

CC(=O)OC1COC(N2C(=O)C(=O)c3cc(Br)ccc32)C(OC(C)=O)C1OC(C)=O (stereo unspecified)
inactive: [1]; [7] -11% | [1]; [8] 20% | [1]; at 50.0 µM 50.7% | [2]; [7] 1% | [2]; [8] 7% | [2]; at 50.0 µM -12.3% | [3]; [7] -16% | [3]; [8] 0% | [3]; at 50.0 µM 2.9% | [4]; [7] -37% | [4]; [8] -4% | [4]; at 50.0 µM 19.1% | [5]; [7] -13% | [5]; [8] 23% | [5]; at 50.0 µM 25.4% | [6]; [7] -2% | [6]; [8] 14% | [6]; at 50.0 µM 12.9%

O=[N+]([O-])c1cc(C(F)(F)F)cc([N+](=O)[O-])c1CCl
active: [1]; [7] 100% | [1]; [8] 100% | [1]; at 50.0 µM 99.7% | [2]; [7] 100% | [2]; [8] 100% | [2]; at 50.0 µM 99.8% | [3]; [7] 100% | [3]; [8] 100% | [3]; at 50.0 µM 99.6% | [4]; [7] 100% | [4]; [8] 100% | [4]; at 50.0 µM 99.4% | [5]; [7] 100% | [5]; [8] 100% | [5]; at 50.0 µM 99.4% | [6]; [7] 100% | [6]; [8] 100% | [6]; at 50.0 µM 99.7%

Cc1cccc2c(CBr)cc(=O)[nH]c12
inactive: [1]; [7] 7% | [2]; [7] 15% | [3]; [7] 13% | [4]; [7] 4% | [4]; [8] 61% | [5]; [7] 12% | [6]; [7] 35%
active: [1]; [8] 91% | [1]; at 50.0 µM 86.8% | [2]; [8] 98% | [2]; at 50.0 µM 90.1% | [3]; [8] 92% | [3]; at 50.0 µM 84.3% | [4]; at 50.0 µM 91.5% | [5]; [8] 96% | [5]; at 50.0 µM 94.2% | [6]; [8] 97% | [6]; at 50.0 µM 95.7%

From PubChem BioAssay (NCI)
